From PubChem BioAssay AID2530 (National Center for Advancing Translational Sciences (NCATS), 2010)
Inconclusive results are not listed. A number with no mark means an inactive call. Activity calls are given as the source filed them. Calls come from the whole dose curve; as a rule, active = well fitted inhibition curve with a large enough effect; inconclusive = small, poorly fitted or top-dose-only effect; inactive = flat fitted curve, though single readings scatter.

Target: Luciferin 4-monooxygenase (Photuris pensylvanica) (UniProt Q27757)
Experiment: Secondary Assay for Luciferase (Kinase-Glo TM) Inhibition Counterscreen;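 for activity, negative = inhibition: 0% = DMSO only and -100% = 40 µM SIB 1757 full inhibition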
Conditions: Kinase-Glo luciferase enzyme, luminescence; series mostly up to 58.1 µM; activity, negative = inhibition: at the top concentration
Outline: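 Inhibition was fitted with the Hill equation after normalizing luminescence to DMSO (basal) and 40 uM SIB 1757 (full inhibition). Kinase-Glo luciferase ran for 8 min at room temperature in imidazole buffer pH 7.2 with KCl, MgCl2 and 10 uM ATP.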
Potency is the fitted concentration of half-maximal effect.

Compound | activity, negative = inhibition [%] | Potency
CC(=O)Nc1cccc(S(=O)(=O)Nc2ccc(C)c(C)c2)c1 | -3.96 | –
COc1ccccc1NS(=O)(=O)c1ccc2c(c1)CCC(=O)N2 | 1.44 | –
O=S1(=O)N=C(Oc2ccc(Cl)cc2)c2ccccc21 | -4.07 | –
Cc1ccc(NS(=O)(=O)c2ccc3c(c2)CCO3)cc1C | 2.64 | –
Brc1ccc(N=Nc2ccc3ccccc3n2)cc1 | – | 7.3 µM (active)
Cc1ccc(NS(=O)(=O)c2ccc3c(c2)N(C)CCO3)cc1C | 0.646 | –
O=C1c2ccccc2C(=O)N1c1ccc(Cl)cc1 | 0.194 | –
O=C(/C=C1\C(=O)Nc2ccccc21)/C=C1\C(=O)Nc2ccccc21 | -14.8 | –
Cc1ccc(NS(=O)(=O)c2ccc3c(c2)CCCC(=O)N3)cc1C | -3.49 | –
CC(=O)N(C1=C(Cl)C(=O)c2ccccc2C1=O)c1ccc(C(=O)O)cc1 | -4.24 | –
O=[N+]([O-])c1cc2oc3c(c2c(C=NCc2ccccc2)c1O)CCCC3 | -0.834 | –
O=C1c2ccccc2C(=O)N1Cc1ccccn1 | -3.08 | –
COc1ccc(-c2nc(-c3ccccn3)no2)cc1 | – | 2.91 µM (active)
O=C1c2ccccc2C(=O)N1c1cccc(=O)[nH]1 | -2.84 | –
COc1ccc(OC2=NS(=O)(=O)c3ccccc32)cc1 | -2.4 | –
Cc1ccc(S(=O)(=O)/N=C2/C=C(Sc3ncn[nH]3)C(=O)c3ccccc32)cc1 | -6.43 | –
COc1cccc(Cn2ncc3c4sc(S(C)=O)cc4n(C)c3c2=O)c1 (stereo not drawn) | – | inactive
Cc1ccc(NS(=O)(=O)c2ccc(-c3ccccc3)cc2)cc1C | 3.13 | –
CC(=O)Nc1ccc(S(=O)(=O)Nc2ccc(C)c(C)c2)cc1 | 1.73 | –

Compound | activity, negative = inhibition [%] | Potency
COc1cc(/C=N/N2C(C)CCCC2C)cc(OC)c1O (stereo not drawn) | 0.38 | –
Cc1sc2nc(CN3CCN(c4ccc(O)cc4)CC3)[nH]c(=O)c2c1C | 0.226 | –
COc1cccc(N2C(=O)c3ccccc3C2=O)n1 | -2.44 | –
O=C1c2ccccc2C(=O)N1Cc1ccccc1 | -0.279 | –
Cc1cc2c(s1)c1cnn(Cc3ccccc3F)c(=O)c1n2C | – | inactive
CN1CCc2cccc3c2C1Cc1ccc(O)c(O)c1-3 (stereo not drawn) | 1.25 | –
CC(=O)N1CCCc2cc(S(=O)(=O)Nc3ccc(C)c(C)c3)ccc21 | -2.94 | –
O=C1CCc2cc(S(=O)(=O)Nc3ccc(F)cc3)ccc2N1 | -1.28 | –
Cc1ccc(NS(=O)(=O)c2cccc(C(=O)O)c2)cc1C | -3.53 | –
O=C1CCc2cc(S(=O)(=O)Nc3cccnc3)ccc2N1 | -1.37 | –
O=C1CCc2cc(S(=O)(=O)Nc3cccc4ccccc34)ccc2N1 | -0.456 | –
Cc1occc1C(=O)O/N=C(\N)c1ccccc1 | – | 6.51 µM (active)
O=C(NC(=O)c1ccccc1)Nc1ccccn1 | – | 5.8 µM (active)
COc1cc(N2C(=O)c3ccccc3C2=O)c2ncccc2c1 | -2.36 | –
CCOc1ccc(C(=O)O/N=C(\N)c2ccccn2)cc1 | – | 5.8 µM (active)
O=C1CCc2cc(S(=O)(=O)Nc3ccc(Cl)cc3)ccc2N1 | -2.19 | –
O=C1CCc2cc(S(=O)(=O)Nc3ccc4ccccc4c3)ccc2N1 | -2.13 | –
CC(=O)N(C1=C(Cl)C(=O)c2ccccc2C1=O)C1CCCCC1 | -12.8 | –
CCOC(=O)Cc1csc(NC(=S)NC(=O)c2ccc([N+](=O)[O-])cc2)n1 | 1.5 | –
